From PubChem BioAssay AID1159580 (chemical genetic matrix, 2015)
The whole screen tested about 5,500 compounds, of which about 2,000 (36%) were called active. About 18% were inconclusive and are not listed. No stated cut-off is given here; in the data, active means normalized growth mostly below about 0.91 (no sharp cut-off); inconclusive means no clear call, values can overlap the other calls; inactive means mostly above about 0.92. Some of the results follow.

Assay: chemical genetic growth profiling, strain panel (AID 1159580);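 further: tested at 20 µM; growth read once vehicle control cultures reached saturation at 30 °C; 1 = growth at the plate median or of vehicle wells; lower values mean less growth of the strain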
Conditions: S. cerevisiae deletion strains, growth OD

Measured: normalized growth

O=c1cc(-c2ccc(O)cc2)oc2cc(O)cc(O)c12
inactive: locus YAL021C, strain ccr4, active compounds read low 0.995 | locus YAL026C, strain drs2, active compounds read low 0.978 | locus YAL030W, strain snc1, active compounds read low 0.99 | locus YAL040C, strain CLN3, active compounds read low 0.976 | locus YBL061C, strain skt5, active compounds read low 1 | locus YBR009C, strain hhf1, active compounds read low 1.01 | locus YBR023C, strain chs3, active compounds read low 0.993 | locus YBR171W, strain sec66, active compounds read low 0.997 | locus YBR231C, strain swc5, active compounds read low 1 | locus YBR279W, strain paf1, active compounds read low 0.994 | locus YCL011C, strain gbp2, active compounds read low 0.999 | locus YCL016C, strain dcc1, active compounds read low 0.998 | locus YCL061C, strain MRC1, active compounds read low 1.01 | locus YCL069W, strain vba3, active compounds read low 0.989 | locus YCR088W, strain abp1, active compounds read low 0.987 | locus YDL005C, strain med2, active compounds read low 0.995 | locus YDL040C, strain nat1, active compounds read low 0.99 | locus YDR001C, strain nth1, active compounds read low 0.981 | locus YDR069C, strain doa4, active compounds read low 0.966 | locus YDR137W, strain rgp1, active compounds read low 1.04 | locus YDR159W, strain sac3, active compounds read low 0.975 | locus YDR195W, strain ref2 0.955 | locus YDR297W, strain sur2, active compounds read low 0.993 | locus YDR334W, strain swr1, active compounds read low 0.98 | locus YDR335W, strain msn5, active compounds read low 0.996 | locus YDR363W, strain ESC2, active compounds read low 0.998 | locus YDR392W, strain spt3, active compounds read low 0.922 | locus YEL003W, strain gim4, active compounds read low 0.997 | locus YEL037C, strain rad23, active compounds read low 0.981 | locus YEL061C, strain CIN8 (second series), active compounds read low 0.985 | locus YER002W, strain NOP16, active compounds read low 0.987 | locus YER015W, strain faa2, active compounds read low 0.986 | locus YER016W, strain bim1, active compounds read low 0.98 | locus YER111C, strain swi4, active compounds read low 0.989 | locus YER155C, strain BEM2 (second series), active compounds read low 0.975 | locus YFR010W, strain ubp6, active compounds read low 0.966 | locus YGL167C, strain pmr1, active compounds read low 0.974 | locus YGL173C, strain kem1, active compounds read low 1 | locus YGL227W, strain vid30, active compounds read low 0.989 | locus YGL240W, strain doc1, active compounds read low 1 | locus YGL253W, strain hxk2, active compounds read low 0.973 | locus YGR229C, strain SMI1, active compounds read low 1.01 | locus YHR013C, strain ard1, active compounds read low 1.01 | locus YHR027C, strain rpn1, active compounds read low 0.997 | locus YHR030C, strain SLT2, active compounds read low 1.02 | locus YHR079C, strain IRE1, active compounds read low 0.996 | locus YHR142W, strain chs7, active compounds read low 0.98 | locus YJL092W, strain hpr5, active compounds read low 0.988 | locus YJL095W, strain BCK1 (second series), active compounds read low 0.996 | locus YJL095W, strain BCK1, active compounds read low 1.02 | locus YJL115W, strain asf1, active compounds read low 0.978 | locus YJL129C, strain trk1, active compounds read low 0.995 | locus YJL154C, strain vps35, active compounds read low 0.977 | locus YJL164C, strain tpk1, active compounds read low 1.03 | locus YJL166W, strain qcr8, active compounds read low 1.01 | locus YJL187C, strain SWE1, active compounds read low 0.998 | locus YJR066W, strain TOR1, active compounds read low 0.954 | locus YKL160W, strain elf1, active compounds read low 1.01 | locus YKR026C, strain gcn3, active compounds read low 0.972 | locus YKR091W, strain srl3, active compounds read low 0.985 | locus YLL001W, strain dnm1, active compounds read low 1.03 | locus YLL026W, active compounds read low 0.993 | locus YLL041C, strain sdh2, active compounds read low 0.997 | locus YLR027C, strain aat2, active compounds read low 0.998 | locus YLR113W, strain HOG1, active compounds read low 0.95 | locus YLR221C, strain rsa3, active compounds read low 0.992 | locus YLR258W, strain gsy2, active compounds read low 1 | locus YLR262C, strain YPT6 (second series), active compounds read low 1.05 | locus YLR320W, strain mms22, active compounds read low 1.01 | locus YLR342W, strain FKS1, active compounds read low 0.993 | locus YLR357W, strain rsc2, active compounds read low 0.918 | locus YLR370C, strain arc18, active compounds read low 0.981 | locus YLR384C, strain iki3, active compounds read low 0.98 | locus YML120C, strain ndi1, active compounds read low 0.984 | locus YMR058W, strain fet3, active compounds read low 0.97 | locus YMR125W, strain sto1, active compounds read low 0.973 | locus YMR129W, active compounds read low 0.989 | locus YMR205C, strain PFK2, active compounds read low 1.03 | locus YMR231W, strain pep5, active compounds read low 0.996 | locus YNL071W, strain lat1, active compounds read low 0.993 | locus YNL175C, strain NOP13, active compounds read low 1.01 | locus YNL183C, strain NPR1, active compounds read low 0.943 | locus YNL197C, strain WHI3, active compounds read low 0.981 | locus YNL209W, strain ssb2, active compounds read low 0.998 | locus YNL224C, strain SQS1, active compounds read low 0.982 | locus YNL248C, strain rpa49, active compounds read low 0.989 | locus YNL322C, strain KRE1 (second series), active compounds read low 0.977 | locus YNR049C, strain mso1, active compounds read low 0.989 | locus YOR001W, strain rrp6, active compounds read low 1 | locus YOR070C, strain gyp1, active compounds read low 1 | locus YOR080W, strain dia2, active compounds read low 0.986 | locus YOR083W, strain WHI5 (second series), active compounds read low 0.954 | locus YOR083W, strain WHI5, active compounds read low 1.02 | locus YOR106W, strain vam3, active compounds read low 0.999 | locus YOR231W, strain MKK1, active compounds read low 1.02 | locus YOR265W, strain rbl2, active compounds read low 0.998 | locus YOR270C, strain vph1, active compounds read low 0.988 | locus YOR290C, strain snf2, active compounds read low 0.96 | locus YPL051W, strain arl3, active compounds read low 0.999 | locus YPL078C, strain atp4, active compounds read low 1 | locus YPL106C, strain sse1, active compounds read low 0.955 | locus YPL240C, strain hsp82, active compounds read low 0.995 | locus YPL256C, strain CLN2, active compounds read low 1.01
